Compounds without any hit were thinned out: in the full panel of roughly 83,000, 20% have a hit.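 Testing used 96-well plates and a 48-hour single-concentration exposure. Example: -40 means 40% of the starting cells died.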 Unmarked numbers belong to inactive results. Active and inactive are the calls of the source. Rule for the calls: active = growth percent below 10; inactive = the rest.
Experiments:
Experiment in all cases: NCI-60 one-dose screen, 48 h (100 = growth as untreated, 0 = no growth, -100 = all killed)
Details in all cases: 10 µM unless noted
RPMI-8226 leukemia = tested on: RPMI-8226 leukemia
OVCAR-8 ovarian = tested on: OVCAR-8 ovarian
OVCAR-5 ovarian = tested on: OVCAR-5 ovarian
OVCAR-4 ovarian = tested on: OVCAR-4 ovarian
SK-OV-3 ovarian = tested on: SK-OV-3 ovarian
IGROV1 ovarian = tested on: IGROV1 ovarian
OVCAR-3 ovarian = tested on: OVCAR-3 ovarian
HS 578T breast = tested on: HS 578T breast
NCI/ADR-RES ovarian = tested on: NCI/ADR-RES ovarian
T-47D breast = tested on: T-47D breast
BT-549 breast = tested on: BT-549 breast
MDA-MB-435 melanoma = tested on: MDA-MB-435 melanoma
SW-620 colon = tested on: SW-620 colon
MCF7 breast = tested on: MCF7 breast
HCT-116 colon = tested on: HCT-116 colon
HCC-2998 colon = tested on: HCC-2998 colon
KM12 colon = tested on: KM12 colon

## COc1ccc2c(c1)nc(NNC(=O)c1cnccn1)c1cccn12
RPMI-8226 leukemia
  growth: 23.5%
OVCAR-8 ovarian
  growth: 24.1%
OVCAR-5 ovarian
  growth: 42.3%
OVCAR-4 ovarian
  growth: 17.5%
SK-OV-3 ovarian
  growth: 26.5%
IGROV1 ovarian
  growth: 16.3%
OVCAR-3 ovarian
  growth: 15.3%
HS 578T breast
  growth: 78.2%
NCI/ADR-RES ovarian
  growth: 9.97% (active)
T-47D breast
  growth: 22.4%
BT-549 breast
  growth: 37.9%
MDA-MB-435 melanoma
  growth: 33.7%
SW-620 colon
  growth: 29.6%
MCF7 breast
  growth: 10.7%
HCT-116 colon
  growth: 20.3%
HCC-2998 colon
  growth: 49.7%
KM12 colon
  growth: 24.8%

## COc1nc2ccccc2cc1-c1nc2c(cnn2-c2ccc(Br)cc2)c(=O)[nH]1
RPMI-8226 leukemia
  growth: 20.7%
OVCAR-8 ovarian
  growth: 27.7%
OVCAR-5 ovarian
  growth: 44.1%
OVCAR-4 ovarian
  growth: 57.3%
SK-OV-3 ovarian
  growth: 15.1%
IGROV1 ovarian
  growth: 41.8%
OVCAR-3 ovarian
  growth: -34.2% (active)
HS 578T breast
  growth: 23%
NCI/ADR-RES ovarian
  growth: 4.99% (active)
T-47D breast
  growth: 24.2%
BT-549 breast
  growth: 50%
MDA-MB-435 melanoma
  growth: -74.8% (active)
SW-620 colon
  growth: 19.5%
MCF7 breast
  growth: 22.1%
HCT-116 colon
  growth: 23.1%
HCC-2998 colon
  growth: 51.1%
KM12 colon
  growth: 18.3%

## Cc1ccc(C(=O)NCCNc2nccc(-c3c(-c4cccc(F)c4)nc4sccn34)n2)cc1
RPMI-8226 leukemia
  growth: 53.8%
OVCAR-8 ovarian
  growth: 55%
OVCAR-5 ovarian
  growth: 69.2%
OVCAR-4 ovarian
  growth: 67.8%
SK-OV-3 ovarian
  growth: 64.3%
IGROV1 ovarian
  growth: 23.1%
OVCAR-3 ovarian
  growth: 61.6%
HS 578T breast
  growth: 33%
NCI/ADR-RES ovarian
  growth: 55.6%
T-47D breast
  growth: 42.4%
BT-549 breast
  growth: 55.2%
MDA-MB-435 melanoma
  growth: 41.6%
SW-620 colon
  growth: 61.8%
MCF7 breast
  growth: 27.2%
HCT-116 colon
  growth: 27%
HCC-2998 colon
  growth: 64.2%
KM12 colon
  growth: 77.5%

## O=C(/C=C/c1sc(Cl)nc1Cl)c1ccc(F)cc1
RPMI-8226 leukemia
  growth: 0.843% (active)
OVCAR-8 ovarian
  growth: 83.7%
OVCAR-5 ovarian
  growth: 104%
OVCAR-4 ovarian
  growth: 102%
SK-OV-3 ovarian
  growth: 99.4%
IGROV1 ovarian
  growth: 94.8%
OVCAR-3 ovarian
  growth: 9.39% (active)
HS 578T breast
  growth: 86.8%
NCI/ADR-RES ovarian
  growth: 98.5%
T-47D breast
  growth: 83.7%
BT-549 breast
  growth: 103%
MDA-MB-435 melanoma
  growth: 101%
SW-620 colon
  growth: 24.7%
MCF7 breast
  growth: 14.4%
HCT-116 colon
  growth: 39.4%
HCC-2998 colon
  growth: 30.4%
KM12 colon
  growth: 60.8%

## O=C(N/N=C/c1ccc(Cl)cc1)c1ccc(C(F)(F)F)nc1Nc1cccc(C(F)(F)F)c1
RPMI-8226 leukemia
  growth: 3.59% (active)
OVCAR-8 ovarian
  growth: 24%
OVCAR-5 ovarian
  growth: 28%
OVCAR-4 ovarian
  growth: 18.6%
SK-OV-3 ovarian
  growth: 23.8%
IGROV1 ovarian
  growth: 21.1%
OVCAR-3 ovarian
  growth: -45.2% (active)
HS 578T breast
  growth: 4.32% (active)
NCI/ADR-RES ovarian
  growth: -36.2% (active)
T-47D breast
  growth: 3.73% (active)
BT-549 breast
  growth: 9.33% (active)
MDA-MB-435 melanoma
  growth: 34.8%
SW-620 colon
  growth: 8.01% (active)
MCF7 breast
  growth: 0.997% (active)
HCT-116 colon
  growth: -33.6% (active)
HCC-2998 colon
  growth: -38.9% (active)
KM12 colon
  growth: 8.69% (active)

## O=CN1N=C(c2ccc(Nc3ccnc4cc(Cl)ccc34)cc2)CC1c1ccccc1 (stereo not drawn)
RPMI-8226 leukemia
  growth: 17.2%
OVCAR-8 ovarian
  growth: 51.8%
OVCAR-5 ovarian
  growth: 84.1%
OVCAR-4 ovarian
  growth: 39%
SK-OV-3 ovarian
  growth: 41.3%
IGROV1 ovarian
  growth: 50.2%
OVCAR-3 ovarian
  growth: 14.6%
HS 578T breast
  growth: 47.5%
NCI/ADR-RES ovarian
  growth: 7.22% (active)
T-47D breast
  growth: 31.7%
BT-549 breast
  growth: 39.1%
MDA-MB-435 melanoma
  growth: 8.64% (active)
SW-620 colon
  growth: 31.8%
MCF7 breast
  growth: 18.2%
HCT-116 colon
  growth: 24%
HCC-2998 colon
  growth: 36.2%
KM12 colon
  growth: 35.9%

## COc1ccc(-c2c(C(=O)NS(C)(=O)=O)n(Cc3cccc(C(F)(F)F)c3)c3ccccc23)cc1
RPMI-8226 leukemia
  growth: 81.2%
OVCAR-8 ovarian
  growth: 82.1%
OVCAR-5 ovarian
  growth: 106%
OVCAR-4 ovarian
  growth: 96.1%
SK-OV-3 ovarian
  growth: 97.2%
IGROV1 ovarian
  growth: 90.7%
OVCAR-3 ovarian
  growth: 88.5%
HS 578T breast
  growth: 86.5%
NCI/ADR-RES ovarian
  growth: 94.4%
T-47D breast
  growth: 87.7%
BT-549 breast
  growth: 92.3%
MDA-MB-435 melanoma
  growth: 97.3%
SW-620 colon
  growth: 95.4%
MCF7 breast
  growth: 91.4%
HCT-116 colon
  growth: 84.5%
HCC-2998 colon
  growth: 108%
KM12 colon
  growth: 92.8%

## Cc1ccc(-c2nc3c(c(-c4ccccc4)nn3-c3ccccc3)c(-c3ccc(O)cc3)c2C#N)cc1
RPMI-8226 leukemia
  growth: 21.4%
OVCAR-8 ovarian
  growth: 69%
OVCAR-5 ovarian
  growth: 104%
OVCAR-4 ovarian
  growth: 82.2%
SK-OV-3 ovarian
  growth: 92.6%
IGROV1 ovarian
  growth: 82.6%
OVCAR-3 ovarian
  growth: 64.5%
HS 578T breast
  growth: 24%
NCI/ADR-RES ovarian
  growth: 81.4%
T-47D breast
  growth: 61.2%
BT-549 breast
  growth: 76.8%
MDA-MB-435 melanoma
  growth: 64.5%
SW-620 colon
  growth: 62.8%
MCF7 breast
  growth: 26.4%
HCT-116 colon
  growth: 42.4%
HCC-2998 colon
  growth: 95.3%
KM12 colon
  growth: 55.9%

## CN1CCN(Cc2ccc(NC(=O)c3cncc(C#Cc4cnccc4C#N)c3)cc2C(F)(F)F)CC1
RPMI-8226 leukemia
  growth: 34.1%
OVCAR-8 ovarian
  growth: 74.2%
OVCAR-5 ovarian
  growth: 60.5%
OVCAR-4 ovarian
  growth: 35.9%
SK-OV-3 ovarian
  growth: 101%
IGROV1 ovarian
  growth: 67.2%
OVCAR-3 ovarian
  growth: 86.3%
HS 578T breast
  growth: 24%
NCI/ADR-RES ovarian
  growth: 74%
T-47D breast
  growth: 93.5%
BT-549 breast
  growth: 76.5%
MDA-MB-435 melanoma
  growth: 42%
SW-620 colon
  growth: 50.7%
MCF7 breast
  growth: 42.5%
HCT-116 colon
  growth: 24%
HCC-2998 colon
  growth: 50.8%
KM12 colon
  growth: 22.3%

From PubChem BioAssay (NCI)
